# Assay results taken from PubChem BioAssay AID448 (National Center for Advancing Translational Sciences (NCATS), 2006).
# In all, about 65,000 compounds went through this assay and about 45 (0.07%) were called active. The list is a sample of the results. Values without a mark were called inactive. The call rests on the fitted dose curve.
# System: Schistosoma mansoni peroxiredoxin 2 (Prx2)
# Assay: Schistosoma Mansoni Peroxiredoxins (Prx2)
# Conditions: S. mansoni Prx2 activity coupled to TGR/GSH (TGR is thioredoxin glutathione reductase), NADPH fluorescence loss, qHTS
# Text: NIH Molecular Libraries Screening Centers Network [MLSCN]
# NIH Chemical Genomics Center [NCGC]
# David Williams [Illinois State University]
# Schistosoma mansoni, a causative agent of schistosomiasis, resides in the bloodstream of their host up to 30 years without being eliminated by the host immune attack. One proposed survival mechanism is the production of an antioxidant "firewall" that neutralizes the oxidative assault of the host's immune attack. Schistosoma mansoni peroxiredoxins (Prx) are important parasite antioxidant proteins that play a crucial role in redox balance mechanisms. […] First, the proteins are essential for the parasite survival. […] Third, the protein(s) is amenable for study at the molecular level and can be produced in bacteria in large quantities, in soluble and active form. Inhibition of Prx activity was screened in a coupled-enzyme format with reducing equivalents being transferred from NADPH to […] intermediate via thioredoxin/glutathione reductase (TGR)-catalyzed reaction, then from thioredoxin to hydrogen peroxide via Prx-catalyzed electron transfer. A decrease in the fluorescence intensity of NADPH was used to measure the enzyme activity. Purified S. mansoni TGR and Prx were provided by Professor David L. Williams, Illinois State University.
# NCGC Assay Protocol Summary:
# 100 mM phosphate buffer, pH 7.4, 10 mM EDTA, 0.01% Tween-20.
# 100 uM NADPH/25 nM TGR/700 uM GSH/50 nM Prx2 mixture in columns 1, 2, 5-48. Titration of control potassium antimonyl tartrate (PAT, from 1 mM, then 1:5) pin-transferred to lower half of column 2. Column 1 and upper half of column 2 are neutral (100% activity).
# Three uL of reagents were dispensed to 1536-well Greiner black plates. Compounds and controls (20 nL) were transferred via Kalypsys PinTool. The plates were incubated for 15 min at room temperature, and then a 1 uL aliquot of 400 uM NADPH/700 uM GSH was added, immediately followed by a 1uL aliquot of 2.5 mM H2O2 (to start the reaction). The plate was transferred to ViewLux (Perkin-Elmer) High-throughput CCD imager where kinetic measurements (every 30 sec, for a total of 8 min) of NADPH fluorescence were taken using 365 nm excitation/450 nm emission filter set. During dispense, enzyme-containing reagent bottles were kept submerged into 4 deg C water bath to minimize degradation.
# Keywords: NIH Roadmap, MLSCN, MLI, MLSMR, David Williams, Peroxyredoxin, Schistosoma mansoni, prx2, prx, , qHTS, NCGC
# Potency means the concentration at half of the fitted maximal effect.
row,SMILES,Potency
1,Nc1nc(N)c2[nH]c(CNc3ccc(C(=O)O)cc3)nc2n1,> 57 µM
2,COc1ccccc1CCn1c(=O)c(-c2cn(C)c3ccccc23)nc2cncnc21,> 57 µM
3,Cc1cc(N2CCCCC2)nc2ccc(Cc3ccc4nc(N5CCCCC5)cc(C)c4c3)cc12,> 11.4 µM
4,CC(C)C[C@@H](CC(=O)N[C@@H](CCC(=O)O)CC(=O)O)NC(=O)[C@@H]1CCCC[C@H]1NC(=O)C[C@@H](NC(=O)C[C@H](CO)NC(=O)[C@@H]1CCCC[C@H]1N)C(C)C,> 25.6 µM
5,O=c1c(CCc2ccccc2)nc2cnc(N3CCNCC3)nc2n1Cc1cccs1,> 57 µM
6,CS(=O)(=O)N1CCC2(CCN(c3ccncc3)CC2)CC1,> 57 µM
7,N[C@H](C(=O)O)c1ccc(C(=O)O)c(O)c1,> 57 µM
8,Cc1cc(OCC(=O)O)c(Cl)cc1Cl,> 57 µM
9,CC(C)NC(=O)N1CC[C@@]2(CCCN(C(=O)c3cccc(F)c3)C2)C1,> 57 µM
10,Cn1c(=S)c2[nH]c(SCCCc3ccccc3)nc2n(C)c1=O,> 57 µM
11,CN1CCC2(CC1)CCN(S(=O)(=O)c1ccccc1)CC2,> 57 µM
12,Cc1cc2c(cc1C)NC1=C(N2)O[C@H](c2c[nH]c3ccc(COc4ccccc4)cc23)C1=O,> 57 µM
13,O=c1c(-c2cc(F)cc(F)c2)nc2cnc(Oc3ccccc3)nc2n1C[C@H]1CCCO1,> 11.4 µM
14,FC(F)(F)c1ccccc1-c1nc(-n2ccnc2)c2ccccc2n1,> 57 µM
15,O=C(O)c1ccc(C(=O)O)c2c(C(=O)O)ccc(C(=O)O)c12,> 57 µM
16,COc1ccccc1CNc1ncnc2ccc(-c3c(C)noc3C)cc12,> 57 µM
17,CC(C)c1ccc2c([Si](C)(C)C)c3c(nc2c1)-c1cccc(=O)n1C3,> 57 µM
18,COc1ccc2[nH]c3cc4c(=O)c5cc(OC)ccc5[nH]c4cc3c(=O)c2c1,> 57 µM
19,Cc1cccc(CNc2ccnc(-c3cccnc3)n2)c1,> 57 µM
20,C[C@@H](C(=O)Nc1ccc2ccccc2c1)[C@@H]1C[C@@]1(C)[C@@H](NC(=O)c1cccnc1)c1ccccc1,> 57 µM
21,CCNc1ncc2ncc(=O)n(Cc3cccc(OC)c3)c2n1,> 57 µM
22,Cc1c(C)c2c(c(C)c1O)CC[C@@](C)(CN1CCN(c3cc(N4CCCC4)nc(N4CCCC4)n3)CC1)O2,> 25.6 µM

row,SMILES,Potency
1,CN(C)C(=O)c1ccc(-c2cncnc2NC2CCNCC2)cc1,> 57 µM
2,COc1ccc(Br)c2c1C[C@H](C(=O)O)CC2,> 57 µM
3,COC(=O)[C@@H]1[C@H]2C[C@H]3c4[nH]c5cc(OC)ccc5c4CCN3C[C@@H]2C[C@@H](OC(=O)c2cc(OC)c(OC)c(OC)c2)[C@@H]1OC,> 57 µM
4,O=C(c1ccc(F)cc1)C1CCN(CCCCc2ccccc2)CC1,> 57 µM
5,Cc1ccnc(N)c1,> 25.6 µM
6,COc1ccccc1CNc1cc(-c2ccccc2CN(C)C)ncn1,> 57 µM
7,O=C(NCc1ccccc1)[C@H]1C[C@@H]1[C@H](NP(=O)(c1ccccc1)c1ccccc1)c1ccccc1,> 57 µM
8,COc1ccccc1-c1nc(NCCNC(C)=O)c2ccccc2n1,> 57 µM
9,O=C(c1cccc(F)c1)N1CCC2(CCCN(Cc3ccncc3)C2)CC1,> 57 µM
10,O=c1cc(-c2ccccc2)[nH]c2nc(Cl)ccc12,> 57 µM
11,O=c1cc(-c2ccc(O)c(O)c2)oc2cccc(O)c12,> 57 µM
12,CC(C)C[C@@H](CC(=O)N[C@@H](CCC(=O)O)CC(=O)O)NC(=O)[C@@H]1CCCC[C@H]1NC(=O)C[C@@H](NC(=O)C[C@H](Cc1c[nH]c2ccccc12)NC(=O)[C@@H]1CCCC[C@H]1N)C(C)C,> 57 µM
13,C[N+]1(CCN=C=NC2CCCCC2)CCOCC1,> 57 µM
14,O=C(c1cc(C(F)(F)F)cc(C(F)(F)F)c1)N1CCC2(CC1)CN(c1ccncc1)C2,> 57 µM
15,O=C(c1csnn1)N1CCC[C@@]2(CCN(Cc3nccs3)C2)C1,> 57 µM
16,COC(=O)[C@@]1(Cc2ccc(F)cc2)[C@H]2c3cc(C(=O)N4CCCC4)n(Cc4ccc(OC(F)(F)F)cc4)c3C[C@H]2CN1C(=O)c1ccccc1,> 57 µM
17,CC[C@]1(C)CC(=O)NC1=O,> 57 µM
18,Cn1cc(-c2nc3cnc(N4CCNCC4)nc3n(CCC#N)c2=O)c2ccccc21,> 57 µM
19,O=C(O)c1ccc(C(=O)c2ccccc2C(=O)O)cc1C(=O)O,> 57 µM
20,O=C1c2ccccc2C(=O)N1CCCSc1ccccc1,> 57 µM
21,O=C(O)COc1c(Cl)cc(Cl)c2cccnc12,> 57 µM
22,COc1cccc(Cn2c(=O)c(-c3cc(F)cc(F)c3)nc3cnc(OC)nc32)c1,> 57 µM

row,SMILES,Potency
1,CCC[C@@H]1C[C@@]1(CCC)C(NC(=O)c1ccc(-c2ccccc2)cc1)c1cccc(Cl)c1 (some centres not stated),> 57 µM
2,COc1cccc(-c2nc(Nc3ccncc3)c3ccccc3n2)c1,> 57 µM
3,Clc1ccc(C(c2ccc(Cl)cc2)n2cc[n+](C[C@@H](OCc3ccc(Cl)cc3Cl)c3ccc(Cl)cc3Cl)c2)cc1,> 57 µM
4,CC(=O)N1CCC2(CC1)CCN(c1ccncc1)CC2,> 57 µM
5,CCOc1ccc(N=NS(=O)(=O)O)cc1,> 57 µM
6,NCCNCC1CCNCC1,> 57 µM
7,CN(C)c1cc2c(Nc3ccc4c(cnn4Cc4ccccc4)c3)ncnc2cn1,> 57 µM
8,C[C@@H]1CC[C@H]2[C@H](C)[C@H]3[C@H](C[C@H]4[C@@H]5CC=C6C[C@@H](O)CC[C@@]6(C)[C@@H]5C[C@@H](O)[C@]34C)N2C1,> 57 µM
9,CCNc1ncc2nc(CCc3ccccc3)c(=O)n(-c3ccc(OC)cc3)c2n1,> 57 µM
10,Oc1c(Br)cc(CN(Cc2cc(Br)c(O)c(Br)c2)C2CCCCC2)cc1Br,> 57 µM
11,COc1ccc(-n2c(=O)c(C)nc3cnc(N4CCOCC4)nc32)cc1,> 57 µM
12,C[C@@H](N)[C@@H](C)Cc1ccccc1,> 57 µM
13,CN1CCN2c3ccccc3Cc3ccccc3[C@@H]2C1,> 57 µM
14,CNc1nc(-c2ccccc2OC)nc2ccccc12,> 57 µM
15,O=C(Nc1ccccc1)N[C@H]1C[C@H](C(=O)O)Nc2cc(Cl)cc(Cl)c21,> 57 µM
16,COc1ccc(C(=O)N/N=C2/C(=O)c3c(C)cc(C)cc3CC2(C)C)cc1,> 57 µM
17,N#Cc1cc2[nH]c(=O)c(=O)[nH]c2cc1[N+](=O)[O-],> 25.6 µM
18,c1cncc(CNc2ccnc(-c3ccc4c(c3)OCO4)n2)c1,> 57 µM
19,O=C(c1csnn1)N1CCC2(CCN(Cc3nccs3)CC2)CC1,> 57 µM
20,COCCNc1ncnc2ccc(-c3ccccc3CN(C)C)cc12,> 57 µM
21,O=c1c(-c2ccc(F)cc2)nc2cnc(N3CCOCC3)nc2n1-c1ccccc1,> 11.4 µM
22,CC(=O)/C(=N\N=C(N)N)c1ccccc1,> 57 µM

row,SMILES,Potency
1,COCCn1c(=O)c(-c2ccccc2)nc2cnc(N3CCOCC3)nc21,> 57 µM
2,CN(C)c1ncc2nc(-c3ccc(F)cc3)c(=O)n(Cc3ccc(F)cc3)c2n1,> 57 µM
3,O=C1NC(=O)[C@@](Cc2ccccc2)(c2cccnc2)N1,> 57 µM
4,N#Cc1cccc(-c2ccc3ncnc(NCc4cccs4)c3c2)c1,> 57 µM
5,O=C(Oc1ccc2c(c1)CN(Cc1ccccc1)CO2)c1ccccc1,> 57 µM
6,O=C(O)c1nn(-c2ccc(Cl)cc2)c2c1C(=O)c1ccccc1C2=O,> 57 µM
7,O=C(O)c1c(Br)c(Br)c(Br)c(Br)c1C1c2ccc(O)cc2Oc2cc(O)ccc21,> 57 µM
8,c1ccc2c(Nc3ccncc3)nc(-c3ccc4c(c3)OCO4)nc2c1,> 57 µM
9,CCON=C1C(C)(C)C(C)(C)C(C)(C)C1(C)C,> 57 µM
10,Cc1ccc(-c2nn(CC(C)(C)C)c3ncnc(N)c23)cc1,> 57 µM
11,CN/C(=C\[N+](=O)[O-])NCCSCc1csc(CN(C)C)n1,> 57 µM
12,c1ccc2nc(C3=NCCN3)cnc2c1,> 57 µM
13,Cc1[nH]c(N)nc(=S)c1CCCNc1ccccc1,> 57 µM
14,COc1ncc2nc(-c3ccc(Cl)cc3)c(=O)n(C)c2n1,> 57 µM
15,CCNc1ncc2ncc(=O)n(CCc3ccccc3)c2n1,> 57 µM
16,COc1ccccc1-c1cc(NCc2cccs2)ncn1,> 57 µM
17,O=C(c1csnn1)N1CCC2(CC1)CN(c1ncccn1)C2,> 57 µM
18,COCCn1c(=O)c(-c2cccc(F)c2)nc2cncnc21,> 57 µM
19,Cc1c2c(nc3ccccc13)-c1cccc(=O)n1C2,> 57 µM
20,O=C(c1ccco1)N1CCC[C@@]2(CCN(c3ccccc3)C2)C1,> 57 µM
21,COc1ccc(C(=O)N2CCC3(CC2)CCN(c2ccccn2)CC3)cc1,> 57 µM
